Screening data (PubChem)
HTR2A ag – mouse Htr2a agonists via beta-arrestin recruitment, primary screen, cell-based, luminescence; 5-hydroxytryptamine receptor 2A (Mus musculus), P35363; CHO-K1 mHTR2A beta-arrestin complementation; percent of 30 µM serotonin response; activation, % at 7.6 µM; 360,000 compounds, 0.66% hits; AID 624169, 2012;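 active = activation above a run cutoff, the mean activation of all tested compounds plus 3 SD, cut at about 14% in these data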;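 note: 0% = plate median of compound wells and 100% = 30 µM serotonin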
NOD2 RIPK2 PPI – NOD2-RIPK2 binding disruptors in cells, primary screen, fluorescence, CHO cells, BLA complementation; AID 624267, 2012; CCF4 ratio; 360,000 compounds, 0.38% hits; Receptor-interacting serine/threonine-protein kinase 2 (Homo sapiens), O43353; inhibition, % at 4.98 µM; in the data active = inhibition above about 21%;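 note: 0% = vehicle only and 100% = reference blocker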
TLR4-MyD88 BLA – inhibitors of TLR4-MyD88 association in cells, primary screen, cell-based, HeLa CL3-4, BLA complementation, FRET ratio; Toll-like receptor 4 (Homo sapiens) + Myeloid differentiation primary response protein …; HeLa CL3-4 TLR4/MyD88 BLA complementation; inhibition, % at 8.4 µM; 200,000 compounds, 0.18% hits; AID 861, 2007; in the data active = inhibition above about 25%;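 note: 0% = vehicle and 100% = reference inhibitor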
TMEM16A inh – TMEM16A chloride channel inhibitors, primary screen, cell-based, HTS; 310,000 compounds, 1.2% hits; AID 588511, 2011; normalized B-score (activity score, 25-100; higher = stronger inhibition) at 10 µM; HEK293 TMEM16A/YFP iodide influx fluorescence, ionomycin;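 active = ratio plate-corrected score three or more library SD toward inhibition, starting fluorescence score within five deviations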;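 note: score derived from kinetic fluorescence span divided by baseline fluorescence per well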
TLR9-MyD88 block – inhibitors of TLR9-MyD88 association in cells, primary screen, cell-based, CHO, BLA complementation, fluorescence | Toll-like receptor 9 (Homo sapiens) + Myeloid differentiation primary response protein … | CCF4 FRET ratio | inhibition, % at 4.98 µM | 340,000 compounds, 0.21% hits;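 active = inhibition above the mean over all tested compounds plus 3 SD, cut at about 21% in these data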;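 note: 0% = DMSO only wells and 100% = clavulanate BLA inhibitor control wells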
TMEM16A act – TMEM16A chloride channel activators or potentiators, primary screen, cell-based, HTS. HEK293 TMEM16A/YFP-H148Q/I152L, iodide quench fluorescence; stronger effect = lower value. B-score at 10 µM. Anoctamin-1 (Mus musculus), Q8BHY3. 340,000 compounds, 0.3% hits;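 active = fluorescence-ratio B-score plate-corrected deviation score at least 3 library SD below zero, with starting fluorescence score within 5 deviations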;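 note: channel opened by trigger with iodide after compound preincubation; score built on the fluorescence ratio of max minus min over baseline; more negative score means more quench and so TMEM16A activation or potentiation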
Starred values were filed as active, the others as inactive; i = inactive; x = not tested or not shown. Shown are actives, neighbours in structure and some others; about 2.4% of the full set was active somewhere.

SMILES | HTR2A ag | NOD2 RIPK2 PPI | TLR4-MyD88 BLA | TMEM16A inh | TLR9-MyD88 block | TMEM16A act
NS(=O)(=O)c1ccc(CCNC(=O)C2(S(=O)(=O)c3ccc(Cl)cc3)CC2)cc1 | 5 | -5 | x | i | -1 | i
CCOC(=O)C(CC(=O)O)NCc1ccco1 (configuration not stated) | 3 | -4 | x | i | 5 | i
C=CCNC(=O)CN1c2cccc3cccc(c23)S1(=O)=O | 5 | -4 | x | i | -2 | -6.6*
Cc1ccc(CN2CCC(CNC(=O)c3ccc(NC(=O)C4=CSCCO4)cc3)CC2)cc1 | -2 | 9 | x | i | -2 | -27*
O=C(CCCn1c(SCC(=O)c2ccc(F)cc2)nc2ccccc2c1=O)NCc1ccccc1 | -8 | 4 | 3 | 25* | 0 | i
O=C(NC1CCCCC1)C(CCc1ccccc1)n1c(=O)c(-c2ccccc2)nc2ccccc21 (configuration not stated) | -4 | -15 | x | x | x | x
Cc1cccc(C(=O)NNC(=O)c2ccccc2Br)c1 | 6 | -5 | x | i | -3 | i
COc1cc(C(=O)N2CCN(C3=NS(=O)(=O)c4ccccc43)CC2)cc(OC)c1OC | -1 | -6 | x | x | -3 | x
O=c1c2ccccc2c(C=NC2CCN(Cc3ccccc3)CC2)c(O)n1Cc1ccc2c(c1)OCO2 | x | x | 8 | i | x | x
CCSC1=N/C(=C\c2ccc(C(=O)O)cc2)C(=O)S1 | 7 | -5 | -10 | i | -5 | i
O=C(COC(=O)c1ccccc1NS(=O)(=O)c1ccc(Cl)cc1)NCc1ccccc1 | 3 | 2 | -1 | 100* | 7 | i
CCN1CCc2c(OCC(=O)Nc3cccc(C)c3C)cccc2C1=O | x | x | 0 | i | x | x
O=C(Nc1c(Cl)cccc1Cl)C1CCN(C(=O)c2cccs2)CC1 | 0 | -16 | x | i | -10 | i
CCC1Oc2ccc(C)cc2N(CC(=O)N(Cc2cccnc2)Cc2cccc(F)c2)C1=O (configuration not stated) | 6 | 4 | -5 | 100* | -13 | i
COC(=O)c1cc(S(=O)(=O)NCCc2ccc(Cl)cc2)c[nH]1 | -5 | -15 | x | i | -11 | i
N#Cc1ccccc1S(=O)(=O)N1CCN(C(=O)CCC2CCCC2)CC1 | 11 | -11 | x | x | -14 | -23*
COc1ccc(O)c(/C=N\NC(=O)CCn2nnc3ccccc32)c1 | -2 | 0 | -5 | i | 3 | i
Clc1ccc2c(c1)C(N1CCNCC1)Cc1ccccc1S2 (configuration not stated) | -6 | 5 | -2 | 25* | -1 | i
Cc1ccc(N2C(=O)[C@@H]3C(c4cccnc4)=NO[C@@H]3C2=O)c(C)c1 | -1 | 3 | x | 25* | -3 | i
Cc1ccc(Cl)cc1NC(=O)CSc1sc2c(O)cc(=O)[nH]c2c1C#N | -3 | -3 | x | i | -3 | -4.9*
CC(=O)Oc1c(I)cc(I)cc1C(=O)Nc1ccc(Cl)cc1 | 1 | -5 | x | 100* | -4 | i
Cn1c(=O)c2c(ncn2CC(=O)Nc2nc(-c3ccccc3Cl)cs2)n(C)c1=O | -3 | -5 | -1 | i | 2 | -10*
COc1ccc(S(=O)(=O)NCCSC(C)(C)C)c(Cl)c1Cl | -6 | -2 | -2 | 25* | 5 | i
C#CCOCCOCCOCCNc1nc(N2CCN(C(=O)CCCCCCCCCCNC(=O)[C@@H](CCSC)n3cc(CCO)nn3)CC2)nc(N2CCN(C(=O)CCCCCCCCCCNC(=O)[C@H]([C@@H](C)CC)n3cc(CCCCN=C(N)N)nn3)CC2)n1 | -6 | 30* | x | i | 1 | -23*
Cc1nc([N+](=O)[O-])c(Br)n1CC(=O)c1ccc(Cl)cc1 | -2 | 15 | 7 | i | -3 | i
SMILES | HTR2A ag | NOD2 RIPK2 PPI | TLR4-MyD88 BLA | TMEM16A inh | TLR9-MyD88 block | TMEM16A act
O=C(c1ccc(-c2ccccc2)cc1)C1CCCN(Cc2ccncc2)C1 (configuration not stated) | -8 | -7 | -6 | 100* | 4 | i
Cc1cccc(-n2c(C)nc3cc(C(=O)N4CCOCC4)ccc32)c1 | -1 | -6 | x | i | -3 | i
CSc1ccccc1OCc1cc(C(=O)NC2CCOC(C)(C)C2)no1 (configuration not stated) | -2 | -8 | x | i | 2 | i
O=C(CCC(=O)Nc1ccccc1Cl)N/N=C/c1c[nH]c2ccccc12 | 22* | -2 | -3 | i | -5 | i
Oc1ccc(Cl)cc1CNc1cnc2ccccc2c1 | -5 | 5 | x | i | -10 | i
COc1ccc(C(=O)C2CCCN(Cc3ccc4nonc4c3)C2)cc1F (configuration not stated) | -2 | 3 | 4 | 25* | 5 | i
CCCCn1ccnc1C(=O)c1cccc(S(=O)(=O)N2CC(C)CC(C)C2)c1 (configuration not stated) | -2 | -16 | 16 | 100* | -11 | i
Cc1c(NC(=O)Nc2ccc(Cl)cc2Cl)c(=O)n(-c2ccccc2)n1C | -2 | 2 | -16 | i | -8 | i
CCc1ccc([C@@H]2CC(=O)[C@@H]3CN(S(=O)(=O)c4ccccc4C)[C@H](c4ccc(Cl)cc4)C[C@@H]3N2S(=O)(=O)c2ccc(C)cc2)cc1 | 10 | 8 | x | x | x | x
CC(C)(C)C1CCC2(CC1)C(C#N)=C(SCC(=O)Nc1ccccc1)NC(=O)C2C#N (configuration not stated) | -1 | -5 | -12 | 100* | -1 | i
Cc1ccc(S(=O)(=O)Nc2cccc(C(=O)NCC(c3ccco3)N3CCCCC3)c2)cc1F (configuration not stated) | -11 | 8 | x | i | -9 | i
Cc1ccccc1CN(C)Cc1cc(=O)oc2c(C)c(C)ccc12 | -3 | 2 | x | i | 1 | i
COc1ccccc1N1CCN(C(=O)C2CCCN(S(=O)(=O)c3ccc4c(c3)oc(=O)n4C)C2)CC1 (configuration not stated) | 4 | -15 | x | 25* | -8 | i
CCNC(=S)N1CCC(Cc2ccccc2)CC1 | 3 | -15 | x | i | 3 | -4.8*
ON=Cc1ccnc2ccccc12 | 5 | 2 | x | x | 6 | x
CCOC(=O)c1sc(N)c(C#N)c1CSc1nc2ccc(C)cc2[nH]1 | 1 | -8 | -11 | i | -11 | i
